# Screening results deposited in PubChem by several laboratories.
# Autophagy mod – modulators of autophagy; MEF GFP-LC3 puncta imaging; test concentration mostly 10 µM; calls only at 10 µM (by protocol); 0.98% of 190,000 active;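 active = percentage of spot-positive cells more than 3 SD above its plate mean, without a fluorescence outlier flag or 80% toxicity; inconclusive = no clear call, values can overlap the other calls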;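 also: spot-positive cell cutoff set from DMSO-treated cells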
# WT yeast gro inh – growth inhibition of WT yeast, mitochondrial fusion screen. inhibition, % at 10 µM. 2.1% of 190,000 active. mitochondrial fusion phenotypic screen, WT strain; in the data active = inhibition above about 58%; tested in S. cerevisiae
# Insulin prom up – MIN6 insulin promoter up-regulation. 0.3% of 190,000 active. MIN6 insulin promoter-GFP reporter, high-content imaging; stronger effect = higher value. z-score at 5 µM;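 active = z-score above 3 at 5 µM with at least 500 cells counted in the well; inconclusive = wells under 500 cells, flagged as cytotoxic or low count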
# L major viab – Leishmania major promastigote growth inhibition. inhibition, % at 10 µM. Leishmania major promastigotes, resazurin fluorescence viability. 9% of 200,000 active; in the data active = inhibition above about 50%;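 also: promastigotes grown with compound for 44 hours at 28 °C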
# INS promoter inh – TRM-6 insulin promoter activity inhibition; TRM-6 cells (human fetal islet line), insulin promoter-eGFP reporter, imaging; reporter expression induced with tamoxifen; inhibition, % at 2 µM; 0.9% of 130,000 active; AID 1273;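 active = inhibition above the mean plus 3 SD, with well images judged a real hit on visual review, cut at about 60% in these data, passing the limit was not always enough; inconclusive = inhibition over the cutoff but images rejected on review; inactive = inhibition not above the cutoff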
# Active calls of the source: *; i = inactive; ? = inconclusive; . = not tested or not shown; + = active, no number. In the library only some 11% were active in any assay of this set; here they are far more common.
SMILES,Autophagy mod,WT yeast gro inh,Insulin prom up,L major viab,INS promoter inh
OCc1ccnc2c(O)cccc12,.,53,2.4,100*,.
CCC1=C(OC(=O)N(CC)CC)N2C(=O)OC(=NCCOC)[C@]2(Cc2ccccc2)[C@H]2C1=CC[C@H]1C(=O)N(C)C(=O)[C@H]12,.,.,0.25,.,.
O=C(CCN=C1NS(=O)(=O)c2ccccc21)N1CCc2ccccc2C1,i,-4,0.16,2,20
COc1ccc(C(=O)C(C)N(C(=O)c2ccc(Cl)cc2Cl)N2C(=O)C3C4C=CC(C4)C3C2=O)cc1 (stereo unspecified),i,32,-1.2,90*,-76
CCN(CC(=O)NC1CCCC1)S(=O)(=O)c1ccc(C)cc1,i,3,0.38,-6,69
COc1ccc(/C=N/NC(=O)c2nn(-c3ccccc3)c(=O)c3c(N)scc23)cc1,i,3,-0.01,83*,.
O=C(NCc1ccccc1)c1ccccc1C(=O)c1ncc[nH]1,i,-10,.,-4,.
O=[N+]([O-])c1cccc(C2NCC(c3ccccc3Cl)c3c2[nH]c2ccccc32)c1 (stereo unspecified),i,70*,-0.93,38,-5
Cc1n[nH]c(C)c1S(=O)(=O)N(CC(=O)Nc1ccc2c(c1)OCCO2)c1ccc(C(C)C)cc1,i,-1,0.6,56*,.
Cc1ccc(-c2nc(N)sc2-c2ccccc2)cc1C,i,73*,0.15,22,47
O=C(O)c1ccc(CSc2nc3ccc(NC(=O)c4ccccc4C(=O)O)cc3s2)cc1,i,-4,0.33,-8,-12
NS(=O)(=O)c1ccc(NC(=S)NCc2ccco2)cc1,i,-5,-0.52,-6,.
CC(=O)c1c(C)[nH]c(C(=O)CSc2nnc(C)s2)c1C,i,2,-0.38,4,0
CC1=C/C(=N\OC(=O)/C=C/c2ccccc2)C(C)=CC1=O,i,-8,-0.41,100*,-14
O=[N+]([O-])c1ccc(OCc2cnc(Cl)s2)c([N+](=O)[O-])c1,i,10,-1.2,28,.
Cc1nc(C(C)NC(=O)CCc2nnc(CCCc3ccccc3)o2)c(C)s1 (stereo unspecified),i,3,0.17,-5,-22
CCCCn1c(=N)n(CC(O)c2ccccc2)c2ccccc21 (stereo unspecified),.,.,-0.38,.,.
CC1(C)CC2CC(C)(CN2S(=O)(=O)c2ccc(C(=O)Nc3cc(S(=O)(=O)N4CCOCC4)ccc3Cl)cc2)C1 (stereo unspecified),i,7,-0.21,99*,68
CC(=O)O/N=C/c1c(C)c(C=O)n2ccccc12,i,1,-0.21,-5,.
COc1ccc(OC)c(C2=NOC(C(=O)NCc3ccco3)C2)c1 (stereo unspecified),i,0,0.31,0,41
Fc1cccc(NC(=S)N2CCCCC2)c1,i,12,-0.05,14,.
Cc1ccccc1OCC(=O)N/N=C1\SCC(=O)N1Cc1ccccc1,i,-4,0,25,17
CCOc1ccc2c(c1)C(C)=CC(C)(C)N2S(=O)(=O)c1ccc(C)cc1,i,72*,-3.3,95*,-119
N#Cc1c(N2CCCCC2)nc(N)c2c(N)nc3c(c12)CC(c1ccccc1)O3 (stereo unspecified),i,14,-0.16,40,9
S=C(Nc1ccc(Cl)c(Cl)c1)NC1CCN(Cc2ccccc2)CC1,+,74*,?,95*,.
SMILES,Autophagy mod,WT yeast gro inh,Insulin prom up,L major viab,INS promoter inh
COCCN(C(=O)CSc1nnc(-c2ccccc2F)n1C)c1c(N)n(Cc2ccccc2)c(=O)[nH]c1=O,i,4,-0.23,-6,.
CSc1ccccc1C(=O)N1CCc2ccccc2C1,+,-8,-0.03,6,-67
O/N=C/c1ccc(-c2cc(Cl)ccc2Cl)o1,i,-10,-0.1,67*,26
O=C(Nc1nc(-c2ccccc2)c(-c2ccccc2)o1)c1ccc(F)cc1,i,17,-0.66,20,.
CCN(CC)c1ccc(/C=N/NC(=O)Cc2cccs2)c(O)c1,i,-24,-0.79,98*,-19
N#C/C(=C\c1c[nH]c2ccccc12)C(=O)Nc1ncc(Cc2ccc(Cl)cc2Cl)s1,i,5,-0.84,3,.
CCOC(=O)c1c(C)[nH]c(C(=O)OCC(=O)N2CCc3ccccc32)c1C,+,-7,0.62,4,.
Cc1ccc(Nc2nnc(SCC(=O)Nc3cccnc3Cl)s2)cc1C,i,43,-0.17,83*,7
CN1CCN(/N=C/c2c3ccccc3c(Cl)c3ccccc23)CC1,i,96,1,66*,-28
O=C(CSc1nnc(-c2ccncc2)n1Cc1ccccc1)NC1CCCCC1,.,.,0.17,.,.
CC(C)c1ccc(OCc2nc(-c3ccccn3)no2)c(Br)c1,.,79*,-0.34,14,.
Cn1cnc([N+](=O)[O-])c1Oc1ccc2ccccc2c1,i,17,-0.32,81*,11
O=C(N[C@@H](Cc1ccccc1)C(=O)O)c1c(F)c(F)c(F)c(F)c1F,i,0,-0.05,0,.
CCN(CC)CCOc1cccc(C(C)C)c1,i,8,-0.03,83*,-9
CCCCCCCCCOC(=O)C(CC(=O)O)N1CCOCC1 (stereo unspecified),i,-19,.,-3,68*
CCOc1cc(/C=N/NC(=O)CSc2nncn2C)ccc1OCc1cccc(C)c1,i,-11,0.49,3,14
CCN(CC)C(=O)C(=O)N/N=C/c1ccc(C(=O)O)cc1,i,9,0.34,-5,12
CCOc1ccc(NS(=O)(=O)c2ccc(N)cc2)cc1,i,24,-0.07,15,-50
COc1cc(C2C(C#N)=C(N)OC3=C2C(=O)CC(C)(C)C3)cc([N+](=O)[O-])c1O (stereo unspecified),.,.,0.36,.,.
COC(=O)[C@@]1(Cc2ccc(OC)cc2)[C@H]2c3cc(C(=O)N(C)C)n(C[C@H](O)CO)c3C[C@H]2CN1C(=O)c1ccccc1,i,14,0.11,-6,55
Cc1ccc(-c2[nH]c3ccccc3c2C(C[N+](=O)[O-])c2ccco2)cc1 (stereo unspecified),i,69*,.,7,50
N#CC(C#N)=c1ccc2c(c1)N1C3=C(CCCC3)CC3CCCCC31N=2 (stereo unspecified),i,73*,2.5,99*,.
O=C(C1CCN(C2CC(=O)N(Cc3ccccc3)C2=O)CC1)N1CCCCCC1 (stereo unspecified),i,-12,.,87*,-238
Cc1ccc(-n2nc3c(c2NC(=O)/C=C\c2ccc4c(c2)OCO4)CSC3)cc1,i,24,0.94,93*,2
COc1ccc(/C=C2/CCc3ccccc3C2=O)cc1OC,i,-8,-0.42,52*,25
SMILES,Autophagy mod,WT yeast gro inh,Insulin prom up,L major viab,INS promoter inh
O=[N+]([O-])c1ccc(C[n+]2cccc3c4ccccc4ccc32)cc1,i,37,-1.1,4,-54
CC1=CC(C)(C)NC(=S)N1c1ccc(C)c(C)c1,i,16,-0.15,10,20
COc1ccc(OC)c(NC(=O)NCCc2cccc(Cl)c2)c1,i,-1,0.19,5,.
CC1=CC(C)(C)N2C(=O)C(=O)c3cc(OC(=O)c4ccco4)cc1c32,i,4,2,37,.
CCOC(=O)C1CCCN(Cc2ccc3c(c2)OCO3)C1 (stereo unspecified),i,-3,.,92*,30
COCCCNC(=S)NC(=O)c1ccc(C)cc1,i,4,0.04,-7,47
